{
  "source": "the OligoGym collection",
  "data": [
    {"biological_target": "TAS1R2", "test": "pooled miR-30 sensor sort-seq; sequence = guide strand", "details": "shRNA", "values": [
      {"sequence": "TTGTCTCGCAGCTCATCGCTGA", "sensor-assay potency score (higher = more potent)": -0.453},
      {"sequence": "TAGCACACATCCACGATCTCAT", "sensor-assay potency score (higher = more potent)": 0.125},
      {"sequence": "TTCATCTTCAGTGTGGTTGAGG", "sensor-assay potency score (higher = more potent)": -0.161},
      {"sequence": "TTGCAGGTATAGCTCTGGCTGG", "sensor-assay potency score (higher = more potent)": -1.05},
      {"sequence": "TAGGACCACTCGTTATTCGGGC", "sensor-assay potency score (higher = more potent)": -0.986},
      {"sequence": "TAGAAGAGGATCATGTAGCACT", "sensor-assay potency score (higher = more potent)": -0.0652},
      {"sequence": "TAGACCGCAGAGTACACGCTGT", "sensor-assay potency score (higher = more potent)": -0.157},
      {"sequence": "ATAGGTGTCGCTGCTCACCAGC", "sensor-assay potency score (higher = more potent)": -0.83},
      {"sequence": "TTCATATTCATCTTCAGTGTGG", "sensor-assay potency score (higher = more potent)": 0.0168},
      {"sequence": "TTGTTGATCTCCTCCACCGCAA", "sensor-assay potency score (higher = more potent)": -0.437},
      {"sequence": "TAGGCAGACATGAAGGTGCAGA", "sensor-assay potency score (higher = more potent)": -0.389}
    ]},
    {"biological_target": "TAS2R31", "test": "pooled miR-30 sensor sort-seq; sequence = guide strand", "details": "shRNA", "values": [
      {"sequence": "TAGAACCACTACCACACTGGAA", "sensor-assay potency score (higher = more potent)": -1.01},
      {"sequence": "TTGATCTTCCAAGTCAAGTTTC", "sensor-assay potency score (higher = more potent)": -0.849},
      {"sequence": "TTAACAGCAAAAAACATAGCAG", "sensor-assay potency score (higher = more potent)": -0.409},
      {"sequence": "TACAGTCGCATCTGAAAGGTAC", "sensor-assay potency score (higher = more potent)": -0.71},
      {"sequence": "AATAGAACCACTACCACACTGG", "sensor-assay potency score (higher = more potent)": 0.475},
      {"sequence": "TTTTGTCCGTACAATCTCTTTC", "sensor-assay potency score (higher = more potent)": -0.469},
      {"sequence": "TTACAGTCGCATCTGAAAGGTA", "sensor-assay potency score (higher = more potent)": -0.265},
      {"sequence": "TAACAGCAAAAAACATAGCAGG", "sensor-assay potency score (higher = more potent)": -0.785},
      {"sequence": "TTCTTTTGTCCGTACAATCTCT", "sensor-assay potency score (higher = more potent)": -0.58},
      {"sequence": "TCCAATAACAAATAGAACCACT", "sensor-assay potency score (higher = more potent)": -1.14}
    ]},
    {"biological_target": "TBC1D10A", "test": "pooled miR-30 sensor sort-seq; sequence = guide strand", "details": "shRNA", "values": [
      {"sequence": "TTCTGCTGTAACTTCACCTTGC", "sensor-assay potency score (higher = more potent)": 0.827},
      {"sequence": "TTGTGCTTCTTGGCCATCCATT", "sensor-assay potency score (higher = more potent)": -1.02},
      {"sequence": "ATCGCCTCCAGTTTCTCGCTGT", "sensor-assay potency score (higher = more potent)": -0.233},
      {"sequence": "TTCACAGAAGAACATGTCCCAG", "sensor-assay potency score (higher = more potent)": -0.889},
      {"sequence": "TTTTACACAAAGAACACCCCAC", "sensor-assay potency score (higher = more potent)": 0.708},
      {"sequence": "TTGAGCATGTCCAGCCACTTGG", "sensor-assay potency score (higher = more potent)": -0.533},
      {"sequence": "TTTCTCGCTGTAGTAGCCGGGC", "sensor-assay potency score (higher = more potent)": -0.648},
      {"sequence": "TTGGGGGCTGAGTCCTTCGGGG", "sensor-assay potency score (higher = more potent)": -1.22},
      {"sequence": "TCACAGAAGAACATGTCCCAGA", "sensor-assay potency score (higher = more potent)": -0.251},
      {"sequence": "TTCTGCATCCAAGATAGCCTTG", "sensor-assay potency score (higher = more potent)": -0.737},
      {"sequence": "TTGCTCAGCAGGCATATGCATG", "sensor-assay potency score (higher = more potent)": -1.58},
      {"sequence": "TTGTTGAGCATGTCCAGCCACT", "sensor-assay potency score (higher = more potent)": -1.14}
    ]},
    {"biological_target": "TBC1D7", "test": "pooled miR-30 sensor sort-seq; sequence = guide strand", "details": "shRNA", "values": [
      {"sequence": "TTCTTTTCTTCAACTCCACGAA", "sensor-assay potency score (higher = more potent)": -0.5},
      {"sequence": "TAACTTCCCAGACTCCAGCTGA", "sensor-assay potency score (higher = more potent)": -0.346},
      {"sequence": "TCTCATAATATACTGAACGAAA", "sensor-assay potency score (higher = more potent)": -1.27},
      {"sequence": "TCAAGTATTGTTCAAACGCTTT", "sensor-assay potency score (higher = more potent)": -1.28},
      {"sequence": "TTTGTTATCTTCTCTGCACTGT", "sensor-assay potency score (higher = more potent)": 0.575},
      {"sequence": "TTGTTATCTTCTCTGCACTGTT", "sensor-assay potency score (higher = more potent)": -0.778},
      {"sequence": "TTACGATACATCATCACCTTGG", "sensor-assay potency score (higher = more potent)": 0.3}
    ]}
  ]
}
